A selection: hits, their analogues and other compounds. The true share with any hit is near 2.4%.
M1 ag = human M1 muscarinic receptor agonism. P11229. CHO-K1 hM1, Fluo-8 calcium fluorescence, agonist mode; 0% DMSO, 100% acetylcholine EC100. activation, % at 3 µM. hit rate 0.33% among 360,000. AID 588814;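 active = activation above the run's mean compound activation plus 3 SD, cut at about 16% in these data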;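 also: peak over basal fluorescence ratio within a 140 s kinetic read after compound addition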
Target sequence (P11229 whole entry, looked up): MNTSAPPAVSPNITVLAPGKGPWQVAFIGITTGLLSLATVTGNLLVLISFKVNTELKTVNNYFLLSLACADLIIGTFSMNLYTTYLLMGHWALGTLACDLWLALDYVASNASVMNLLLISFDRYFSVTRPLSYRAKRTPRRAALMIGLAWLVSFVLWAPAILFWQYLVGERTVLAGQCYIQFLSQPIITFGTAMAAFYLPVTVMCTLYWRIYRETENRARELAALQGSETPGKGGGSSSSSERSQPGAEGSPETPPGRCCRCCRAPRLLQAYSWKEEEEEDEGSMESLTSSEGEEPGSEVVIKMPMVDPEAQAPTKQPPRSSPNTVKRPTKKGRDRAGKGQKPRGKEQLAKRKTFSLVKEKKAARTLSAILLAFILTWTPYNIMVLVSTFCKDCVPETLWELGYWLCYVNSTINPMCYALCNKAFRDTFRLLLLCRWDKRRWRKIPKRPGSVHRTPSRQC
CHO-K1 Ca ag = counter-screen for M1 agonists: effect in parental CHO-K1 cells; Fluo-8 calcium fluorescence; scaled to maximal ATP response, vehicle zero; activation, % at 3 µM; hit rate 0.48% among 360,000; AID 602248; in the data active = activation above about 15%;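 also: untransfected CHO-K1 host cells lacking M1 receptor as counterscreen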
CHO-K1 Ca PAM = counter-screen for M1 PAMs: effect in parental CHO-K1 cells; ATP EC20, Fluo-8 calcium fluorescence; 0% at ATP EC20, 100% at ATP max; activation, % at 3 µM; hit rate 0.02% among 360,000;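 active = activation above the run cutoff, the mean activation of all test compounds plus 3 SD, cut at about 40% in these data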;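 also: peak over basal fluorescence ratio in a 140 s read after ATP addition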
M1 antag = blocks human M1 muscarinic receptor | CHO-K1 hM1, Fluo-8 calcium fluorescence, ACh EC80 antagonist | AID 588852 | hit rate 1.3% among 360,000 | P11229 | inhibition, % at 3 µM;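 active = percent inhibition above its own plate's cutoff, namely the mean of that plate's compound wells plus 3 SD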;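 also: peak over basal fluorescence ratio during 140 s after agonist addition; 0% = ACh EC80 plus DMSO and 100% = DMSO alone without agonist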
M1 PAM = human CHRM1 positive allosteric modulation | CHO-K1 hM1, Fluo-8 calcium fluorescence, ACh EC20; 0% = ACh EC20, 100% = maximal ACh | activation, % at 3 µM | P11229 | hit rate 0.088% among 360,000; in the data active = activation above about 19%, passing the limit was not always enough
CHO-K1 Ca antag = M1 antagonist counterscreen hit in parental CHO-K1 cells | hit rate 0.6% among 360,000 | inhibition, % at 3 µM | ATP-induced calcium, Fluo-8 fluorescence;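 active = inhibition above a per-plate cutoff, the plate's mean sample inhibition plus 3 SD, cut at about 24% in these data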;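 also: 0% = DMSO plus EC80 ATP and 100% = DMSO alone without ATP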
Starred values were filed as active, the others as inactive.

SMILES | M1 ag | CHO-K1 Ca ag | CHO-K1 Ca PAM | M1 antag | M1 PAM | CHO-K1 Ca antag
CCN1CCN(c2ccc(NC(=O)COc3ccccc3Cl)cc2)CC1 | -5.0 | -0.2 | -5.4 | 31.7* | -15.4 | 3.1
COc1ccc(/C=C/CN2CCN(CC(C)C)C(CCO)C2)cc1 (stereo unspecified) | -10.3 | -0.5 | 11.9 | 27.9* | -21.7 | 4.2
Cc1ccc(S(=O)(=O)N2CCN(C(=O)COC(=O)c3ccc(O)cc3)CC2)c(C)c1 | 0.1 | 1.1 | -19.7 | 30.3* | -12.2 | 26.9*
CC1CCC(C(C)C)C(OC(=O)Cn2c(-c3ccc(Cl)cc3)[n+](C)c3ccccc32)C1 (stereo unspecified) | -3.8 | 1.0 | -14.3 | 42.0* | -19.2 | 11.5
CC(=O)N(C)c1ccc(NC(=O)Cc2cccs2)cc1 | -1.5 | 0.6 | -3.1 | -16.4 | 5.2 | -4.4
CC(C)c1ccc(S(=O)(=O)N2CCN(C(=O)c3cc([N+](=O)[O-])ccc3N3CCOCC3)CC2)cc1 | -4.3 | 0.2 | 7.7 | -21.9 | 7.6 | -8.8
Cc1cc(C)c2nc(N3CCC(C(=O)NCCCN4CC(C)CC(C)C4)CC3)sc2c1 (stereo unspecified) | -9.7 | 2.4 | 27.4 | 81.7* | -27.1 | -10.1
CC(C)Cn1c(N)c(C(=O)COC(=O)Cc2cccc(C(F)(F)F)c2)c(=O)n(C)c1=O | -2.1 | 10.7 | -27.2 | 37.9* | -18.0 | 22.6
CC[C@H](C)[C@H]1CNC(=S)N1CC1CCN(CCC(C)(C)C)CC1 | -7.5 | 0.3 | 1.9 | -3.9 | 4.2 | -11.4
Cc1ccc(-n2cc(-c3ccccc3)c3c(N4CCOCC4)ncnc32)cc1 | -2.7 | 4.2 | -3.8 | 43.0* | -12.3 | 6.8
COc1ccc(NC(=O)COC(=O)c2c3c(nc4ccccc24)CCCC3)cc1Cl | -3.6 | 2.6 | 9.3 | 22.4* | -9.8 | 11.3
CCOc1ccc(Cl)cc1CNCCCSc1ncccn1 | -4.3 | 18.9* | 13.0 | -6.6 | 1.7 | 10.2
CCN(CC)CCNC(=O)C(Cl)=C1C(Cl)=C(Cl)C(Cl)=C1Cl | -7.2 | 0.5 | 11.7 | 19.7 | -19.8 | -6.9
CCCn1c(N)c(C(=O)CN(C)CC(=O)Nc2c(C)cc(C)cc2C)c(=O)[nH]c1=O | -3.4 | -0.1 | 13.4 | -12.0 | 3.7 | 3.8
N#CC1=C(N)SC(N)=C(C#N)C1CCc1ccccc1 | 12.1 | 6.7 | -9.1 | 9.4 | 3.7 | 28.5*
O=C(Nc1ccccc1)Nc1ccc2nnsc2c1 | 5.4 | 18.5* | -10.7 | 59.1* | -20.7 | 25.4*
COc1ccc(-c2cc(C(=O)N3CCN(c4ccccc4F)CC3)c3ccccc3n2)c(OC)c1 | 0.1 | 6.3 | -7.0 | 28.7* | -8.9 | 8.2
Fc1cccc(Cc2noc(CN3CCSCC3)n2)c1 | -9.1 | 1.0 | 16.6 | -8.4 | 10.8 | -20.0
COc1cc(/C=C2/S/C(=N/S(=O)(=O)c3ccccc3)NC2=O)c([N+](=O)[O-])cc1OC | 1.9 | 0.8 | 0.5 | -9.8 | 7.5 | 4.3
CC1CCN(S(=O)(=O)c2cnc[nH]2)CC1 | -2.3 | 3.6 | 11.5 | -11.4 | 7.8 | 5.9
CCCc1cc(NCCCO)n2c(nc3ccccc32)c1C#N | -5.3 | 1.1 | 1.4 | -6.6 | 3.6 | -4.2
Clc1ccccc1-c1ccc2nccn2c1 | -8.2 | 0.8 | 18.3 | -8.1 | -9.8 | -12.1
CC(NCC(O)COc1ccc2ccccc2c1)c1ccccc1 (stereo unspecified) | -1.8 | 15.7* | -13.5 | -7.0 | 15.4 | 10.1
CN(C1CCCCC1)S(=O)(=O)c1cccc2nsnc12 | -4.8 | 1.3 | 17.6 | -12.3 | 8.4 | -24.3
COc1ccc(C(CNC(=O)c2ccc(NS(=O)(=O)c3ccc(F)c(C)c3)cc2)N2CCCC2)cc1 (stereo unspecified) | -8.2 | 1.0 | 17.0 | 73.1* | -28.5 | -6.8
SMILES | M1 ag | CHO-K1 Ca ag | CHO-K1 Ca PAM | M1 antag | M1 PAM | CHO-K1 Ca antag
N#Cc1c(C(F)(F)F)cc(-c2ccccc2)n(N)c1=O | -3.0 | 3.1 | -4.7 | -14.6 | 10.2 | 30.6*
O=C(CCNS(=O)(=O)c1ccc2nsnc2c1)N1CCN(c2ccncc2)CC1 | -10.4 | 0.2 | 9.8 | 61.8* | -29.8 | -15.9
CC(C)NC(=O)c1ccc(COc2cc(Cl)ccc2Cl)o1 | -5.2 | 4.4 | 3.3 | -12.1 | 3.3 | -16.9
Cc1ccc(S(=O)(=O)Nc2ccc(NC(=O)c3c(F)c(F)c(F)c(F)c3F)cc2)cc1 | 24.5* | 14.6 | 15.3 | 21.8 | -4.5 | -6.7
Cc1ccc2[nH]c3c(N4CCc5ccccc5C4)ncnc3c2c1 | 4.5 | 9.9 | -4.3 | 30.0* | -14.5 | 34.8*
NC(=O)c1ccc(NC(=O)COC(=O)c2ccc(Br)c(S(=O)(=O)N3CCOCC3)c2)cc1 | -2.9 | -0.4 | -19.4 | -2.2 | 4.1 | 15.9
COC(=O)c1cc(C(=O)NCc2ccc3c(c2)OCO3)cc([N+](=O)[O-])c1 | -2.7 | -0.1 | 24.8 | -7.2 | 11.1 | -4.7
O=C(c1ccc(S(=O)(=O)Nc2ccccc2)cc1)N1CCCC(C(F)(F)F)C1 (stereo unspecified) | 31.5* | 15.4* | -30.1 | 5.0 | 7.9 | 25.9*
CC(C)c1nc(CNC(=O)C2CCC(=O)N(CCc3ccc(Cl)cc3)C2)no1 (stereo unspecified) | -2.9 | 0.5 | 19.1 | 0.4 | 7.7 | 3.3
CC1CCN(C(=O)C(C)NCc2ccc(F)cc2)CC1 (stereo unspecified) | -9.0 | 0.3 | 13.7 | -12.3 | 3.1 | -13.4
COc1ccc(N2C(=O)CCC(C(=O)NCCN3CCOCC3)C2c2ccc(OC)c(OC)c2)cc1 (stereo unspecified) | -1.8 | 0.4 | -6.1 | 21.7* | -3.6 | 2.9
COc1ccc(CC(=O)NC(C)c2nnc(SCC(=O)c3ccc(Br)cc3)n2C)cc1 (stereo unspecified) | -9.4 | 0.7 | 2.1 | 2.0 | 5.5 | -16.3
Cc1ccc(CN2CC(C(=O)Nc3cc(C)ccn3)CC2=O)cc1 (stereo unspecified) | -1.7 | 1.2 | 7.2 | -6.8 | 9.6 | -0.2
CCC(=O)N1N=C(c2cccs2)CC1c1ccco1 (stereo unspecified) | -10.9 | -0.8 | 0.7 | -1.7 | 3.9 | 10.9
Cc1snc(SCc2ccc(Cl)cc2)c1C#N | -6.5 | -0.1 | 2.9 | -4.4 | 4.6 | -2.9
CC(=O)N1CCc2c(sc(NC(=O)C3CCN(S(=O)(=O)c4cccs4)CC3)c2C(N)=O)C1 | -4.4 | 1.2 | -1.4 | -7.5 | 8.7 | 6.4
CC1CCN(CCCCOc2ccc(Br)cc2)CC1 | -10.4 | 1.1 | -3.0 | 31.4* | -23.9 | -3.1
C/C(=N\O)C(C)(C)Nc1cccc(Br)c1 | -3.8 | 0.0 | 4.3 | -19.2 | 5.9 | -17.1
CCOC(=O)CC1C(=O)NCCN1C(=O)c1cccc(OC)c1 (stereo unspecified) | -1.6 | 0.3 | -28.5 | 27.6* | -13.6 | 18.4
